Measured values published in PubChem BioAssay (Tox21).
The source made the active and inactive calls. Where a call stands in place of a potency, no number is given. Calls come from the whole dose curve; as a rule, active = well fitted activation curve with a large enough effect in the repeat runs; inconclusive = weak or mixed curves; inactive = flat fitted curve, though single readings scatter.

Experiment: A CellTox Green Cytotoxicity Assay to monitor cytotoxicity in HEK293 cells - 0 hour (AID 1224869); note: nearly all actives have a fitted effect of over 50% in size
Settings: CellTox Green fluorescence; series mostly up to 76.8 µM
Description: National Center for Advancing Translational Sciences [NCATS]
NIH Chemical Genomics Center [NCGC]
U.S. Environmental Protection Agency [EPA]
National Institutes of Environmental Health Sciences [NIEHS]
National Toxicology Program [NTP]
Cell-based models are critical for drug discovery. Determining the natural cytotoxic effects resulting from test compounds is an essential research activity. A CellTox Green Cytotoxicity Assay to monitor cytotoxicity in real time of continues cell culture during 40 hours of the compound treatment was used to screen Tox21 10K library compounds in Hek293 cells. CellTox Green Cytotoxicity Assay is a nonlytic, homogeneous, biofluorescent method to measure cytotoxicity in cell culture after experimental manipulation. The assay system uses a proprietary asymmetric cyanine dye that is excluded from viable cells but preferentially stains the dead cell's DNA. […] Viable cells produce no appreciable increases in fluorescence. Therefore, the fluorescence signal produced by the binding interaction with dead cell DNA is proportional to cytotoxicity.
The mixture of Hek293 cell suspension and reagents were dispensed at 600cells/6 ul/well in 1536-well tissue culture treated black solid bottom plates using a Multidrop dispenser. After the assay plates were incubated at a 37 C/5% CO2 incubator for 5 hours, 23 nL of compounds dissolved in DMSO, positive and negative controls was transferred to the assay plate by a pintool work station. The plates were incubated at 37 C for 40 hours. The fluorescence intensity were measured at 0h, 8h, 16h, 24h, 32h and 40h time points using ViewLux plate reader during compound treatment.
Potency is the fitted concentration of half-maximal effect.

Row | SMILES | Potency
1 | C/C=C/C(=O)OCC(C)C | inactive
2 | CCC(=O)OC/C=C(\C)CCC=C(C)C | inactive
3 | C=CC(=O)OCC(Br)CBr (stereo not given) | inactive
4 | CC(O)(c1ccc(Cl)cc1)c1ccc(Cl)cc1 | inactive
5 | CCc1cccc(C)c1N(C(=O)CS(=O)(=O)O)C(C)COC (stereo not given) | inactive
6 | C=C1C(CCl)(CCl)C2(Cl)C(Cl)C(Cl)C1(Cl)C2(Cl)Cl (stereo not given) | inactive
7 | CCCOC(=O)c1ccc(O)cc1 | inactive
8 | N#Cc1nc(Cl)c(Cl)c(Cl)c1Cl | inactive
9 | CC(Cc1ccc(O)c(O)c1)C(C)Cc1ccc(O)c(O)c1 (stereo not given) | inactive
10 | CCCCCCCCCC[N+](C)(CCCCCCCCCC)CCC[Si](OC)(OC)OC | inactive
11 | CC(C)=CCC[C@H](C)CC=O | inactive
12 | CC/C=C(\C)C=O | inactive
13 | C=Cc1ccc(O)c(OC)c1 | inactive
14 | CC(C)(c1ccc(Oc2ccc(N)cc2)cc1)c1ccc(Oc2ccc(N)cc2)cc1 | inactive
15 | Cc1cccc2c1ccc1ccccc12 | inactive
16 | Cc1ccc2sc3cccc(C)c3c2c1 | inactive
17 | C/C(=C\c1ccc(C(=O)O)cc1)c1ccc2c(c1)C(C)(C)CCC2(C)C | inactive
18 | c1ccc(-c2ccc(C(c3ccccc3)n3ccnc3)cc2)cc1 (stereo not given) | inactive
19 | COc1c(Br)cc(Br)c(C)c1Br | inactive
20 | O=[N+]([O-])c1ccc(CO)cc1 | inactive

Row | SMILES | Potency
21 | CCN(CCC#N)c1ccc(N=Nc2ccc([N+](=O)[O-])cc2)cc1 | inactive
22 | Cn1ccnc1 | inactive
23 | Nc1ccc(F)c([N+](=O)[O-])c1 | inactive
24 | Cc1ccc(C2OC[C@@H]3OC(c4ccc(C)cc4)O[C@H]([C@H](O)CO)[C@@H]3O2)cc1 (stereo not given in full) | inactive
25 | Cc1cc(Br)ccc1NC(=O)CCl | inactive
26 | CCCCCCCCCCCCN1CCCC1=O | inactive
27 | CCC(C)(C)c1ccc(CC(C)CN2C[C@@H](C)O[C@@H](C)C2)cc1 (stereo not given in full) | inactive
28 | CCCCCCCCSCc1cc(C)c(O)c(CSCCCCCCCC)c1 | inactive
29 | C[C@H]1O[C@@H](O[C@H]2CC[C@@]3(C)[C@H](CC[C@@H]4[C@@H]3C[C@@H](O)[C@]3(C)[C@@H](C5=CC(=O)OC5)CC[C@]43O)C2)C[C@H](O)[C@@H]1O[C@H]1C[C@H](O)[C@H](O[C@H]2C[C@H](O)[C@H](O[C@@H]3O[C@H](CO)[C@@H](O)[C@H](O)[C@H]3O)[C@@H](C)O2)[C@@H](C)O1 | inactive
30 | COc1cc(/C=C/C(=O)CC(=O)/C=C/c2ccc(O)c(OC)c2)ccc1O | 22 µM (active)
31 | Cn1c(=O)[nH]c2ncn(C)c2c1=O | inactive
32 | CC(c1cc(C(C)(C)C)cc(C(C)(C)C)c1O)c1cc(C(C)(C)C)cc(C(C)(C)C)c1O | inactive
33 | O=C(N[C@H](CO)[C@H](O)c1ccc([N+](=O)[O-])cc1)C(Cl)Cl | inactive
34 | [Cl][Dy]([Cl])[Cl] | inactive
35 | Clc1cccc(Cl)n1 | inactive
36 | N#CCCOCCC#N | inactive
37 | ClC(c1ccccc1)(c1ccccc1)c1ccccc1 | inactive
38 | [Cl][Eu]([Cl])[Cl] | inactive
39 | CCN(CC)c1ccc2c(c1)Oc1cc(N(CC)CC)ccc1C21OC(=O)c2ccccc21 | 19 µM (active)
40 | O=S(=O)(c1ccc(OCc2ccccc2)cc1)c1ccccc1O | inactive
